Assay outcomes deposited in PubChem by several laboratories.
MPTP block: mitochondrial permeability transition pore inhibitors, primary screen, biochemical, isolated mouse mitochondria, absorbance; Ca2+ swelling absorbance, 30 min; hit rate 1.4% among 360,000; inhibition, % at 10 µM;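 active = inhibition of 50% or more, scaled per plate between neutral and stimulator controls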;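 note: 0% = DMSO wells given calcium and 100% = 1 mM EGTA wells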
F508del corr: F508del CFTR correction, initial screen, CFBE line, single point. hit rate 0.36% among 350,000. activity (quench increase), % at 7.58 µM. AID 720511, 2013. CFBE cells, YFP halide quenching; stimulated with forskolin plus potentiator P3; % fluorescence drop versus neutral controls;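 active = mean added fluorescence quench of at least 8% versus neutral control, with both replicates also reaching 8%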;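 note: cells transiently co-express mutant CFTR-F508del with the halide-sensitive YFP; corrector assay measuring rescue of mutant channel to the surface after 24 h compound exposure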
CendR NRP1 mod: modulators of CendR peptide binding to NRP-1, primary screen, biochemical, fluorescence polarization, uHTS; Neuropilin-1 (Homo sapiens), O14786; inhibition, % at 25 µM; FAM-RPARPAR peptide binding to NRP-1; hit rate 0.85% among 360,000;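 active = inhibition or corrected inhibition above about 18%, plus a signal ratio from 0.5 to 1.5, limit read from the data, passing the limit was not always enough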
ATG4B inhibitor: ATG4B protease inhibitors, primary screen, biochemical, fluorescence, uHTS; ATG4B cleavage of LC3-PLA2, NBD-HPC fluorescence, 1 h; inhibition, % at 8.33 µM; hit rate 0.51% among 340,000; AID 504462, 2011; in the data active = inhibition above about 40%
Target sequence (Q9Y4P1 whole entry, looked up): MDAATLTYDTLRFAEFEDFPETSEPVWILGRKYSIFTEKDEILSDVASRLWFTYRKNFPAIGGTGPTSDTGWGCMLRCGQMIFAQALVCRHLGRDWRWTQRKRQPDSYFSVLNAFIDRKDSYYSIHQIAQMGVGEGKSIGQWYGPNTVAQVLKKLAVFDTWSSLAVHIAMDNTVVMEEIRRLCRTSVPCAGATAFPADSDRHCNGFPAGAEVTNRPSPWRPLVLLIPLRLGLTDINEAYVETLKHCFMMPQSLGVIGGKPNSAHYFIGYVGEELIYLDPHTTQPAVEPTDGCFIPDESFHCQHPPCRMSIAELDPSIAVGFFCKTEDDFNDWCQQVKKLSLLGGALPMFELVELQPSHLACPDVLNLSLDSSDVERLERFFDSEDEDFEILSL
SKN-1 block: suppressors of acrylamide-induced Pgst-4::GFP reporter in worms, primary screen, SKN-1 inhibitor project, whole organism, uHTS, GFP/RFP fluorescence ratio, strain VP596. hit rate 0.49% among 360,000. C. elegans VP596 Pgst-4::GFP/RFP ratio, 24 h. inhibition, % at 21.8 µM;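 active = interference check ratio from 0.5 to 1.5 plus GFP to RFP signal ratio inhibition reaching or exceeding a fixed threshold, cut at about 30% in these data, passing the limit was not always enough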
MPTP counter: fluorescence retest of MPTP screen hits in isolated mitochondria, single concentration; hit rate 78% among 5,000; inhibition, % at 10 µM; AID 624504, 2012; membrane potential, Rhodamine 123 fluorescence; shares compounds with MPTP block; in the data active = inhibition above about 22%;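 note: 0% = DMSO vehicle and 100% = positive control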
MPTP abs DR: mitochondrial permeability transition pore inhibitors, dose response, biochemical, absorbance, uHTS hits; shares compounds with MPTP block; isolated mitochondria swelling; IC50, µM; hit rate 58% among 780; in the data active = IC50 below about 20 µM
MPTP cs DR: fluorescent counter-screen in isolated mitochondria, dose response, counter-screen for MPTP inhibitor project, biochemical, fluorescence, uHTS hits; hit rate 49% among 780; shares compounds with MPTP block; IC50, µM; isolated mitochondria counterscreen, fluorescence read-out; in the data active = IC50 below about 80 µM
The depositor's hits bear a star; nt = no result shown. Sampled rows, rich in hits. Any-hit rate of the full collection: about 2.7%.

SMILES	MPTP block	F508del corr	CendR NRP1 mod	ATG4B inhibitor	SKN-1 block	MPTP counter	others
COc1ccc(C2=NCC(CSc3nccc(=O)[nH]3)S2)cc1 (stereo not given)	0	nt	-6	-1	-2	nt
CCOC(=O)c1cc2c(C)n(-c3ccc(OCC)cc3)c(C)c2ccc1=O	10	nt	-25	12	13	nt
Cc1cccc(NC(=S)NNC(=S)NCc2ccccc2)c1	42	nt	1	-2	-6	nt
COc1ccc2c3c([nH]c2c1)[C@@H](CO)N(Cc1nccs1)CC31CN(C(=O)C2CC2)C1	nt	-2	nt	nt	nt	nt
CC(C)OC(=O)c1ccc(NC(=O)CSc2nc3ncccc3[nH]2)cc1	71*	-2	-10	-11	15	47*
CC(C)(C)c1ccccc1OCCCCCNCCO	90*	nt	8	-3	7	-15	MPTP abs DR=7.9*;MPTP cs DR=>80
CC(C)NC(=O)N(C)C[C@H]1Oc2cc(C3=CCCCC3)ccc2S(=O)(=O)N([C@H](C)CO)C[C@@H]1C	nt	-1	nt	nt	nt	nt
CCCCCN=C(N)N/N=C/c1c[nH]c2ccc(OC)cc12	85*	2	1	22	21	23*
O=[N+]([O-])c1cc(C(F)(F)F)cc([N+](=O)[O-])c1NCCNC(=S)Nc1cccc(F)c1	90*	3	-7	-5	-6	78*
O=C(Nc1ccc(Cl)cc1)C1=Cc2cc(Cl)ccc2OC1	99*	nt	10	-5	13	113*
N#CC1=C(N)N2C(=C(C#N)C13CCCCC3)SC1CCCCC12O (stereo not given)	66*	nt	-10	-4	-2	72*
CC(=O)N1C[C@@H](CO)[C@@H](N(C)C(=O)Nc2cccc3ccccc23)C[C@H]1c1ccccc1	nt	-4	nt	nt	nt	nt
O=C(Nc1nnc(SCc2ccccc2)s1)c1cccc([N+](=O)[O-])c1	71*	nt	-2	20	3	83*
COCC1CCCCN1C(=O)c1cccc(OC2CCN(C(=O)C3CC3)CC2)c1 (stereo not given)	0	2	17	-2	23	nt
O=[N+]([O-])c1ccc(-c2cnc(SC(c3ccccc3)c3ccccc3)[nH]2)cc1	90*	1	-5	18	5	76*
CC1CCCC(NC(=O)CSc2ccc(F)cc2)C1C (stereo not given)	0	-3	8	3	2	nt
O=S(=O)(Nc1nc2ccccc2nc1NCc1ccco1)c1ccc(Cl)cc1	-8	nt	-44	-13	6	nt
Cc1ccc(-c2cc(C(F)F)n3ncc(C(=O)N4CCc5ccccc5C4)c3n2)cc1	6	-4	11	5	3	nt
CC(C)NC(=O)N(C)C[C@H]1Oc2ncc(C#CCc3ccccc3)cc2C(=O)N([C@@H](C)CO)C[C@H]1C	nt	-1	nt	nt	nt	nt
O=C(c1ccc(OC2CCN(Cc3ccc(F)cc3)CC2)cc1)N1CCCC1	0	0	-3	6	-7	nt
O=C(COc1ccc2ccccc2c1)Nc1ccncc1	98*	-1	-9	-12	-13	100*
Cc1nnc(SCCn2c(Br)nc3c2c(=O)n(C)c(=O)n3C)s1	0	nt	-4	-5	-9	nt
O=c1c(C(c2ccccc2)c2c(O)sc3ccccc3c2=O)c(O)sc2ccccc12	68*	nt	-4	-8	5	71*
Cc1ccc(NC(=O)c2ccccc2NS(=O)(=O)c2ccc(Cl)s2)cc1S(=O)(=O)N1CCOCC1	99*	nt	-18	0	13	77*
CC1CCc2c(sc(NC(=S)NC(=O)c3ccccc3)c2C#N)C1 (stereo not given)	66*	-2	-2	-2	5	70*
CC(C)CN1C(=S)SC(C)(C)C1n1oc(=O)n(-c2ccc(Cl)cc2)c1=O (stereo not given)	88*	nt	-3	9	-11	95*
